Source: publication PMC7862700, “An all-to-all approach to the identification of sequence-specific readers for epigenetic DNA modifications on cytosine”

Columns and labels:
Assay in all cases: DAPPL (digital affinity profiling via proximity ligation, sequencing); 10 mM Tris-HCl pH 7.5, 50 mM NaCl, 1 mM DTT, 4% glycerol, room temperature, 30 min; GST-TFs on glutathione beads, 16-mer random dsDNA library, 0.1% formaldehyde crosslink after washing; high values mean tight binding
Settings in all cases: protein: recombinant; tags: N-terminal GST; dsDNA, one strand shown
[1] = biological target: T1, FLI1 (Homo sapiens, UniProt Q01543 1-452)
T1 sequence: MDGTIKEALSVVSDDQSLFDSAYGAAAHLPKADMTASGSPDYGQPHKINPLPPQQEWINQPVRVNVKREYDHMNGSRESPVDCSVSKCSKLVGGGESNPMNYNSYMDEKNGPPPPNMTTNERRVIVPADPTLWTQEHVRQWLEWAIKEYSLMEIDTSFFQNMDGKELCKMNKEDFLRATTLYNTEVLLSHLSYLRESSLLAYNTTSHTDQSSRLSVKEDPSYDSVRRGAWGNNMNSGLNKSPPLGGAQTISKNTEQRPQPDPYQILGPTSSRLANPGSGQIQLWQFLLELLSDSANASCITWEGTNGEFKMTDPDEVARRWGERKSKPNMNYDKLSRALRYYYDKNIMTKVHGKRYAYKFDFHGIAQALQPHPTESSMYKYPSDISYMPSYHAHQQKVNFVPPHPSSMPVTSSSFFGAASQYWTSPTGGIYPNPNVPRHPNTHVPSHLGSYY
How it was run: (§1)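 Each value of binding signal is a hexamer's read frequency for a factor divided by the same hexamer's frequency in the tag-only sample. Barcoded, bead-captured GST fusions of human transcription factors made in yeast were pooled with that sample and incubated with 200 nmole of a random double-stranded 16-mer DNA library in Tris/NaCl/DTT/glycerol buffer at room temperature for 30 min. Washing, 0.1% formaldehyde crosslinking, proximity ligation, PCR and Illumina NextSeq500 sequencing followed.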

[2] = biological target: T2, ELK1 (Homo sapiens, UniProt P19419 1-428)
T2 sequence: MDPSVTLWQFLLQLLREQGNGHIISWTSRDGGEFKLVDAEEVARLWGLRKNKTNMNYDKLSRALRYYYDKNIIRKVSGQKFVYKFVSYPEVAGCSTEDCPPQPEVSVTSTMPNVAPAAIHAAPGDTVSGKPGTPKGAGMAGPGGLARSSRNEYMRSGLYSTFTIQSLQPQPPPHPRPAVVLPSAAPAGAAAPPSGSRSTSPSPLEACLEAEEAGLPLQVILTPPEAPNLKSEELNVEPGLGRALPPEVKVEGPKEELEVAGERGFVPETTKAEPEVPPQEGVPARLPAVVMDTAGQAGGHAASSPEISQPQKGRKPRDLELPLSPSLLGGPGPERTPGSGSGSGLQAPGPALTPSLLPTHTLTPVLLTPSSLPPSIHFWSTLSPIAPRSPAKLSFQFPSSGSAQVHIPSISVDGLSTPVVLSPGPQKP
How it was run: as §1

[3] = biological target: T3, GABPA (Homo sapiens, UniProt Q06546 1-454)
T3 sequence: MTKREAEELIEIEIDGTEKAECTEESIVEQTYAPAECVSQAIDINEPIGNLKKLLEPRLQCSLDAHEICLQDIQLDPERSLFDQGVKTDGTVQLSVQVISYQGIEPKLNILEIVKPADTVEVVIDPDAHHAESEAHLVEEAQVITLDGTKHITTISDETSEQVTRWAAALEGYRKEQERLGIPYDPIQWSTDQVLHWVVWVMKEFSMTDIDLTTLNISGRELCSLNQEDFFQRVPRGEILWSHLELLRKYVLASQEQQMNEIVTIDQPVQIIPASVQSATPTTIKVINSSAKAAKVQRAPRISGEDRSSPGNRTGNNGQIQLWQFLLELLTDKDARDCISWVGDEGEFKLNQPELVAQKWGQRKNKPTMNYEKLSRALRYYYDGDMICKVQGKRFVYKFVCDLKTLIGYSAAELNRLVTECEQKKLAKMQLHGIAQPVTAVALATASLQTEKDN
How it was run: as §1

[4] = biological target: T4, ERG (Homo sapiens, UniProt P11308 1-479)
T4 sequence: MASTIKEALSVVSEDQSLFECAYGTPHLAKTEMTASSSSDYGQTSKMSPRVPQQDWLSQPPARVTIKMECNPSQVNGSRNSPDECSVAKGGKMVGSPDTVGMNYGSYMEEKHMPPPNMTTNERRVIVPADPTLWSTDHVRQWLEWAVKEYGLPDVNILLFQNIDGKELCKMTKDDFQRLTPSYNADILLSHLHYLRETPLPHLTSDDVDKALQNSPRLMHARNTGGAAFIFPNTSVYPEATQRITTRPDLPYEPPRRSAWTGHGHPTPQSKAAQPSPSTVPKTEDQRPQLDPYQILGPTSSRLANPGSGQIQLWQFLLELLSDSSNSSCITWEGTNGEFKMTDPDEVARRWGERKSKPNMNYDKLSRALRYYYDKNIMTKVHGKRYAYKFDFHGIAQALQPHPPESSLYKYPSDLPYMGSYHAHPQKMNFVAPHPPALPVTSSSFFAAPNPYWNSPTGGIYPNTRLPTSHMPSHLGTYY
How it was run: as §1

[5] = biological target: ELF1 (Homo sapiens, UniProt P32519 1-619)
Chain of ELF1 (P32519 whole entry): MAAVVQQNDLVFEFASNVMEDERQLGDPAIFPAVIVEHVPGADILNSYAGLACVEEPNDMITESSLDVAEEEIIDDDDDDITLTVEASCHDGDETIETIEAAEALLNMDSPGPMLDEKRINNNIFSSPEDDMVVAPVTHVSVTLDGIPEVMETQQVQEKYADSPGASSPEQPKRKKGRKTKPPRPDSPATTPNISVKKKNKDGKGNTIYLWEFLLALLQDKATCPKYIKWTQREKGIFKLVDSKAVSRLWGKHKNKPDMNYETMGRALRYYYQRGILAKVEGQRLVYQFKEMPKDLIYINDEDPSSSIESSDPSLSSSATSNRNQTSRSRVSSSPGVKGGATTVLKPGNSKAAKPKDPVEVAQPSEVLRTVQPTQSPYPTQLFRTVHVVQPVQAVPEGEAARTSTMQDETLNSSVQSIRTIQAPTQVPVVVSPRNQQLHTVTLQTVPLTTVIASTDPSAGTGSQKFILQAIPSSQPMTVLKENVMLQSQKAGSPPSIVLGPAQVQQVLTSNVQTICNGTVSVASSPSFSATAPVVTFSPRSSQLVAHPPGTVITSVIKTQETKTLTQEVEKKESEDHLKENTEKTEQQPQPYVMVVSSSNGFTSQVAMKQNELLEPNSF
How it was run: as §1

[6] = biological target: T5, EHF (Homo sapiens, UniProt Q9NZC4 1-300)
T5 sequence: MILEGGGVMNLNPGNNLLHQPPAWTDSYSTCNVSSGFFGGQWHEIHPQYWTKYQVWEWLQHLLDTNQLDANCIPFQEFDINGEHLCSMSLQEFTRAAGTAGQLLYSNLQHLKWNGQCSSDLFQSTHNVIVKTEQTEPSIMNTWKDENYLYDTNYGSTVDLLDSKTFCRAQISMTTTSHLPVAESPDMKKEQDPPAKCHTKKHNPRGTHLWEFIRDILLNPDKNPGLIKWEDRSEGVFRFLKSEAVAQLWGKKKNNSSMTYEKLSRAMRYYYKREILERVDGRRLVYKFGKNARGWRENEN
How it was run: as §1

[7] = biological target: SPI1 (Homo sapiens, UniProt P17947 1-270)
How it was run: as §1

[8] = biological target: SPIB (Homo sapiens, UniProt Q01892 1-262)
Chain of SPIB (Q01892 whole entry): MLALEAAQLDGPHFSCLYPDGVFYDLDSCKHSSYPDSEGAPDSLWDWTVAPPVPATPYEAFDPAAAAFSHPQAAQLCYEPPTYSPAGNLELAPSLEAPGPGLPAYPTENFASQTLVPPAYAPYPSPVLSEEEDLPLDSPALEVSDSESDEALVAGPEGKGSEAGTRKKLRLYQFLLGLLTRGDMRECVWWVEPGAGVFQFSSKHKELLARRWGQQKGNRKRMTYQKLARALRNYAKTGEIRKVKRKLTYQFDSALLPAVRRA
How it was run: as §1

[9] = biological target: T6, ELK3 (Homo sapiens, UniProt P41970 1-407)
T6 sequence: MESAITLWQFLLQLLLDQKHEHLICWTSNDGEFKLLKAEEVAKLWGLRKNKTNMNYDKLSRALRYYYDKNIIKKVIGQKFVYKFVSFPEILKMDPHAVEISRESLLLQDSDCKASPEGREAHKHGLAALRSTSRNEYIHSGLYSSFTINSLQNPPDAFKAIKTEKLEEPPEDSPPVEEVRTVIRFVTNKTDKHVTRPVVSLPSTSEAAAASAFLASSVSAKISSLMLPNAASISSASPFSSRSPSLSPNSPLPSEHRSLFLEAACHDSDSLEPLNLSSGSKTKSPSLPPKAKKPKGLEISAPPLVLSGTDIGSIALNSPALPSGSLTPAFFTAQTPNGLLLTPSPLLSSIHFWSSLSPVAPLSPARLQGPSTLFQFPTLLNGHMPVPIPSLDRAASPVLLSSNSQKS
How it was run: as §1

[10] = biological target: T7, FEV (Homo sapiens, UniProt Q99581 1-238)
T7 sequence: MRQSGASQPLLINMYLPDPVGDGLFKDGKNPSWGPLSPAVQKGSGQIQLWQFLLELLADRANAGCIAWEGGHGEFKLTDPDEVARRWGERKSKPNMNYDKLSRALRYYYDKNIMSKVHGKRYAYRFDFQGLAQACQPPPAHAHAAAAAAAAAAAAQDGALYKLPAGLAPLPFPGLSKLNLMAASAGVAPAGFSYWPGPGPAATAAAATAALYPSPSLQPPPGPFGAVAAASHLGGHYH
How it was run: as §1

[11] = biological target: ETV5 (Homo sapiens, UniProt P41161 1-510)
Chain of ETV5 (P41161 whole entry): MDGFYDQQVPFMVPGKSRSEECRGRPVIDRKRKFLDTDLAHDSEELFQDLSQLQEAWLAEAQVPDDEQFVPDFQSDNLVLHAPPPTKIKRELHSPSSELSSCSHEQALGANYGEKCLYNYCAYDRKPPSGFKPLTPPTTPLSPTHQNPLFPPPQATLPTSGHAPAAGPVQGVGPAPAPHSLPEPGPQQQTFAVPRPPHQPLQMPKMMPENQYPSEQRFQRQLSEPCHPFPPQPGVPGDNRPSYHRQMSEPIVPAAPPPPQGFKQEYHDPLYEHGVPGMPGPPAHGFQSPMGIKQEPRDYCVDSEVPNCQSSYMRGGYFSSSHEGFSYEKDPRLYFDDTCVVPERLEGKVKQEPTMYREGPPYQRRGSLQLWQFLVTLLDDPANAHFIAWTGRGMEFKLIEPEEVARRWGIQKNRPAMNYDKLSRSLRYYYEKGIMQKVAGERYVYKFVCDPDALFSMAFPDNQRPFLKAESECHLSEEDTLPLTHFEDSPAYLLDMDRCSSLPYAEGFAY
How it was run: as §1

[12] = biological target: T8, SPIC (Homo sapiens, UniProt Q8N5J4 1-248)
T8 sequence: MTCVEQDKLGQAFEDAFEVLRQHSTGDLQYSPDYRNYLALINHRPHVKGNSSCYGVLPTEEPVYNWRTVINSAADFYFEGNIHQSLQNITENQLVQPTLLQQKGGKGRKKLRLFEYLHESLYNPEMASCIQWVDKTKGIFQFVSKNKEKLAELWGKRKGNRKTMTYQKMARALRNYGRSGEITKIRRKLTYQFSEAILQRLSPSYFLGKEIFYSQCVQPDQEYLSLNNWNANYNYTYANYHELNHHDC
How it was run: as §1

[13] = biological target: ELF4 (Homo sapiens, UniProt Q99607 1-663)
Chain of ELF4 (Q99607 whole entry): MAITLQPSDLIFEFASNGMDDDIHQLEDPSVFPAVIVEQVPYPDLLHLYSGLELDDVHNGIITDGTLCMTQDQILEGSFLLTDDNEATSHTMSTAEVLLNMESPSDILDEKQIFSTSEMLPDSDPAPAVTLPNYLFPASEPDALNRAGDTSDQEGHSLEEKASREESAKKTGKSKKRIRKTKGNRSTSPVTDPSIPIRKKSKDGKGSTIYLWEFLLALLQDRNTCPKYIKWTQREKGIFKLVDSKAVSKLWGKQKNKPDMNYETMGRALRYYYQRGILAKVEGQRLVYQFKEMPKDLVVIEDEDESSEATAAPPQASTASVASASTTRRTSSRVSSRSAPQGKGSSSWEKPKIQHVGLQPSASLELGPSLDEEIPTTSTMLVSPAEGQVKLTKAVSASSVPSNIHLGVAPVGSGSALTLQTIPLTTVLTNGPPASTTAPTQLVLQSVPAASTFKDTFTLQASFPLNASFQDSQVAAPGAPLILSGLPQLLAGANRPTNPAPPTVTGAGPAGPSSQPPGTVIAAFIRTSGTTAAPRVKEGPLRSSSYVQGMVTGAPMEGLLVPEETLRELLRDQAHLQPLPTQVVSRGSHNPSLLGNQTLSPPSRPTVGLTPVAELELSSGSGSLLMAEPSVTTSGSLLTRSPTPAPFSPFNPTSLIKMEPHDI
How it was run: as §1

[14] = biological target: T9, ELK4 (Homo sapiens, UniProt P28324-2 1-405)
T9 sequence: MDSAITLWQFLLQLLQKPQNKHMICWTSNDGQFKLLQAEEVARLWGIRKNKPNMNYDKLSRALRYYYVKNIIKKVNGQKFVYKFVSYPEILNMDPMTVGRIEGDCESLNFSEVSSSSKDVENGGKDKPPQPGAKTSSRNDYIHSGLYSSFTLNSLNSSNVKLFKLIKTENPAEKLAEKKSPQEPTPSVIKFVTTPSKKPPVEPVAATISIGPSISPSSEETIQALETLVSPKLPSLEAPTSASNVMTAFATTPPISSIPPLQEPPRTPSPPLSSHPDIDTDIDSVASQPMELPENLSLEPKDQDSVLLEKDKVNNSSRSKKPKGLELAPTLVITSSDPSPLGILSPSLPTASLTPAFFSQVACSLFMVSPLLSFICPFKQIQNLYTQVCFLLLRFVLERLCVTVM
How it was run: as §1

[15] = biological target: T10, ETV2 (Homo sapiens, UniProt O00321 1-342)
T10 sequence: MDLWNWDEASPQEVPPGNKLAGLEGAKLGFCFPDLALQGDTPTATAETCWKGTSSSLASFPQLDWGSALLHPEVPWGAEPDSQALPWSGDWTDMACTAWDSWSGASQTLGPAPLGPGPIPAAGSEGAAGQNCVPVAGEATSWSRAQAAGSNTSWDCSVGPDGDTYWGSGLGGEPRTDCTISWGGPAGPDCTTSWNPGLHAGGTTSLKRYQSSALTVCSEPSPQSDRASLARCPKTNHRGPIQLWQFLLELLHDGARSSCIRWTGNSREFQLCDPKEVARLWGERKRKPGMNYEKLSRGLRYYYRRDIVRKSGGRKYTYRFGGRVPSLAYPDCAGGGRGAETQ
How it was run: as §1

[16] = biological target: T11, ELF3 (Homo sapiens, UniProt P78545 1-371)
T11 sequence: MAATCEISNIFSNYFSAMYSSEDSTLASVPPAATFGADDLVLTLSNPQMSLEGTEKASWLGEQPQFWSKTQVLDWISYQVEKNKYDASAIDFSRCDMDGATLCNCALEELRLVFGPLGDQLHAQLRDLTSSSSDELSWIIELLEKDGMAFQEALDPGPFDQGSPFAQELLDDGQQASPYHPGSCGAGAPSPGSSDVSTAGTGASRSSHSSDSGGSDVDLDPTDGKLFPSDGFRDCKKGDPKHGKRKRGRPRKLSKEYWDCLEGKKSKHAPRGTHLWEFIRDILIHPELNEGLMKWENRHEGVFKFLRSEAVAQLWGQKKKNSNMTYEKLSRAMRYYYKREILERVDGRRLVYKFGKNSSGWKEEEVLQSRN
How it was run: as §1

[17] = biological target: ETV1 (Homo sapiens, UniProt P50549 1-477)
Chain of ETV1 (P50549 whole entry): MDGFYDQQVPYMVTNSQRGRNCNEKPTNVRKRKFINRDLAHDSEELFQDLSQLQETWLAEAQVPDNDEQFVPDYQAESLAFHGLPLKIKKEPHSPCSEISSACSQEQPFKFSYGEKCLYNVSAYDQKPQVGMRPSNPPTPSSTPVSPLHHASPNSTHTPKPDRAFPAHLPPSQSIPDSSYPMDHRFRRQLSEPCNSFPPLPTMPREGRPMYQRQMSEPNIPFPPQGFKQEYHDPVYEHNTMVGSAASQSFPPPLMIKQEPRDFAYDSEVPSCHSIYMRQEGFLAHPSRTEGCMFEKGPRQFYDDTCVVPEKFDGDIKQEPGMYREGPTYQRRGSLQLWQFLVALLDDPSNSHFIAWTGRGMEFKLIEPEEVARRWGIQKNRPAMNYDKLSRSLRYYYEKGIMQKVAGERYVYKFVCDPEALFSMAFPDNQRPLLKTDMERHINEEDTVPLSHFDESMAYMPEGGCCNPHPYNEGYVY
How it was run: as §1

CCAACG
binding signal [1]: 1.12 fold enrichment (6-mer frequency, TF over GST control)
binding signal [2]: 1.15 fold enrichment (6-mer frequency, TF over GST control)
binding signal [3]: 1.09 fold enrichment (6-mer frequency, TF over GST control)
binding signal [4]: 1.17 fold enrichment (6-mer frequency, TF over GST control)
binding signal [5]: 1.2 fold enrichment (6-mer frequency, TF over GST control)
binding signal [6]: 1.11 fold enrichment (6-mer frequency, TF over GST control)
binding signal [7]: 1.15 fold enrichment (6-mer frequency, TF over GST control)
binding signal [8]: 1.07 fold enrichment (6-mer frequency, TF over GST control)
binding signal [9]: 1 fold enrichment (6-mer frequency, TF over GST control)
binding signal [10]: 1.14 fold enrichment (6-mer frequency, TF over GST control)
binding signal [11]: 1.06 fold enrichment (6-mer frequency, TF over GST control)
binding signal [12]: 1.11 fold enrichment (6-mer frequency, TF over GST control)
binding signal [13]: 1.21 fold enrichment (6-mer frequency, TF over GST control)
binding signal [14]: 1.12 fold enrichment (6-mer frequency, TF over GST control)
binding signal [15]: 1.14 fold enrichment (6-mer frequency, TF over GST control)
binding signal [16]: 1.17 fold enrichment (6-mer frequency, TF over GST control)
binding signal [17]: 1.11 fold enrichment (6-mer frequency, TF over GST control)
